PAFAH1B2 FP inh = inhibitors of human PAFAH1B2; AID 492953; actives 1.2% (n = 340,000); recombinant PAFAH1B2, FP-rhodamine activity probe, fluorescence polarization; inhibition, % at 3.39 µM; P68402;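 active = inhibition above the mean of all tested compounds plus 3 SD, cut at about 24% in these data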;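 note: 0% = enzyme with DMSO and 100% = wells lacking PAFAH1B2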
LYPLA1 inh = counter-screen for PME1 inhibitors: inhibitors of human LYPLA1; O75608; recombinant LYPLA1, FP-Rh probe fluorescence polarization; inhibition, % at 5.9 µM; actives 0.16% (n = 320,000);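 active = inhibition above the mean of all tested compounds plus 3 SD, set per campaign, cut at about 14% in these data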;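 note: inhibitors block serine hydrolase probe labeling of LYPLA1 so polarization falls; 0% = enzyme with DMSO and 100% = wells lacking LYPLA1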
LYPLA2 inh = counter-screen for PME1 inhibitors: inhibitors of human LYPLA2; O95372; recombinant LYPLA2, FP-Rh probe fluorescence polarization; inhibition, % at 5.9 µM; actives 0.38% (n = 320,000); AID 2177;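 active = inhibition above the screen-wide mean plus 3 SD, limit set per campaign, cut at about 26% in these data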;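 note: 0% = LYPLA2 with DMSO and 100% = wells lacking LYPLA2 enzyme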
PAFAH1B3 FP inh = blocks human PAF acetylhydrolase 1B catalytic subunit 3; inhibition, % at 3.39 µM; AID 492972; Q15102; actives 0.28% (n = 340,000); recombinant PAFAH1B3, FP-rhodamine probe, fluorescence polarization;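 active = inhibition above the screen-wide average of all tested compounds plus 3 SD, cut at about 25% in these data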;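 note: 0% = enzyme with DMSO only and 100% = wells lacking PAFAH1B3 protein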
Target sequence (Q15102 whole entry, looked up): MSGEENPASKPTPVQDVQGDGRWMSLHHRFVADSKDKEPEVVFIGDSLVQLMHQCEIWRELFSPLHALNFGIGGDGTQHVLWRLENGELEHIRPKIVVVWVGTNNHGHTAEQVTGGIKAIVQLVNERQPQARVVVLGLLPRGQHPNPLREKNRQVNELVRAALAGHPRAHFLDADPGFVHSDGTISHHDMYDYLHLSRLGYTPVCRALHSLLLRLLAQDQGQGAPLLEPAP
PAFAH2 FP inh = inhibitors of human PAFAH2. Q99487. recombinant PAFAH2, FP-rhodamine activity probe, fluorescence polarization. inhibition, % at 3.39 µM. actives 0.99% (n = 340,000);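 active = inhibition above the mean over all tested compounds plus 3 SD, cut at about 30% in these data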;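 note: inhibitors block probe labeling of enzyme so polarization drops; 0% = enzyme with DMSO and 100% = wells lacking PAFAH2 protein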
pPAFAH inh = pPAFAH (human) enzyme inhibition; AID 463082; inhibition, % at 3.39 µM; Q13093; recombinant pPAFAH, FP-rhodamine probe fluorescence polarization; actives 1.5% (n = 330,000);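 active = inhibition above the mean inhibition across the screen plus 3 SD, cut at about 25% in these data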;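 note: inhibitors block binding of the rhodamine activity-based probe so polarization drops; 0% = enzyme with DMSO and 100% = wells lacking pPAFAH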
Target sequence (Q13093 whole entry, looked up): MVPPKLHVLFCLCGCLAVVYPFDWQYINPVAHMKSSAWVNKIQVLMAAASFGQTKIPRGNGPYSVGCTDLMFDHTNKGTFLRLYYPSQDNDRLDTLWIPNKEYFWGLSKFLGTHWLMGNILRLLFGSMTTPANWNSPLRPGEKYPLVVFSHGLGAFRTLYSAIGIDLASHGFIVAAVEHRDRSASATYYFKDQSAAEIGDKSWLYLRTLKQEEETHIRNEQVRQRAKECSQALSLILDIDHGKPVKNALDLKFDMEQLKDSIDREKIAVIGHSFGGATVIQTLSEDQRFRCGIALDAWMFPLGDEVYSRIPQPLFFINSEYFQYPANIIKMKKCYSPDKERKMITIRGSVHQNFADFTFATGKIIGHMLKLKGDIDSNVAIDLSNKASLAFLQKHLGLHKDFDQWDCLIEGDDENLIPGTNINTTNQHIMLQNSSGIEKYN
An asterisk follows results filed as active; . = not tested or not shown. Shown are actives, neighbours in structure and some others; about 2.9% of the full set was active somewhere.

SMILES | PAFAH1B2 FP inh | LYPLA1 inh | LYPLA2 inh | PAFAH1B3 FP inh | PAFAH2 FP inh | pPAFAH inh
N#Cc1cccc(NC(=O)COC(=O)c2ccc[n+]([O-])c2)c1 | -4 | . | . | 1 | 14 | 2
Cc1sc2ncnc(OCC(=O)N3CCN(S(=O)(=O)c4ccc(Cl)cc4)CC3)c2c1C | 10 | -1 | 7 | 9 | 4 | -2
COc1ccc2c(c1)c1ncn(CCCN3CCOCC3)c(=O)c1n2C | 5 | -4 | -6 | 6 | 8 | -3
O=C(O)CC(CC(=O)Nc1ccccc1C(=O)O)c1ccccc1 (stereo unspecified) | -1 | 0 | -2 | 4 | -8 | 0
C=CCc1cccc(C=Nc2cccn3cc(-c4ccccc4)nc23)c1O | 0 | 7 | 2 | 2 | 4 | 6
CC(=O)C(N=Nc1ccccc1)(Sc1nnc(-c2ccccc2)n1-c1ccccc1)C(=O)Nc1ccccc1 (stereo unspecified) | 26* | -8 | -14 | -5 | -10 | 0
NC(=S)n1[nH]c(-c2ccc([N+](=O)[O-])cc2)c(N=Nc2ccccc2[N+](=O)[O-])c1=O | 9 | . | . | 12 | 17 | .
CCC(C)(c1nnnn1-c1c(C)cccc1C)N(N=O)c1cccc(C(F)(F)F)c1 (stereo unspecified) | 2 | -2 | -2 | 4 | -12 | 5
CC(C)CC(=O)Nc1ccccc1N1CCN(C(=O)c2ccccc2)CC1 | -2 | 3 | -2 | 4 | -5 | -2
COC(=O)c1sc(-c2ccc(Cl)cc2)cc1NC(=O)COCC(=O)O | 43* | -13 | -9 | 3 | 1 | 15
CCC(C)c1ccc(OCCn2cc(/C=N/NC(=O)CSc3nnc(C)s3)c3ccccc32)cc1 (stereo unspecified) | 4 | -14 | -2 | 14 | -12 | 26*
COc1ccc(C(=O)Nc2ccc(NC(=O)c3ccccc3)cc2)cc1S(=O)(=O)N1CCOCC1 | 0 | 1 | 2 | -3 | -7 | 5
Cc1ccc(S(=O)(=O)N/N=C/c2cccn2-c2ccc(Cl)cc2)cc1 | 54* | -1 | 10 | 3 | 0 | 5
O=C(COC(=O)C1=COCCO1)Nc1c(F)cccc1F | 1 | 0 | 1 | 2 | 9 | -2
O=C(Cc1ccc(Cl)cc1)OCc1nnc(-c2ccccc2)o1 | 6 | -1 | 0 | -4 | -1 | 12
O=C(NCC1CCCO1)c1cccc(S(=O)(=O)Nc2ccc(SC(F)F)cc2)c1 (stereo unspecified) | -2 | 2 | 7 | 5 | 5 | 34*
CC(=O)c1ccc(N2CCN(C(=O)/C=C/c3ccc(S(=O)(=O)N4CCOCC4)cc3)CC2)cc1 | 2 | 2 | 5 | 0 | 0 | 32*
COc1cccc(C(=O)COc2ccc(NC(=O)c3ccccc3)cc2)c1 | 0 | . | . | 7 | 0 | .
COc1ccccc1CNC(=O)CN1c2cccc3cccc(c23)S1(=O)=O | 3 | -2 | 4 | 8 | 8 | 31*
O=C(COc1cccnc1[N+](=O)[O-])c1ccc(Cl)s1 | 4 | -3 | 2 | 9 | 18 | 31*
O=c1[nH]c(C2CCN(S(=O)(=O)c3ccccc3F)CC2)nc2c1nnn2Cc1ccc(OC(F)(F)F)cc1 | 26* | -1 | -3 | 0 | -6 | 1
CC1=C(C)C(=O)C(N2CCOCC2)=CC1=O | 2 | . | . | 0 | -3 | .
CC(=O)Nc1ccc(S(=O)(=O)c2ccc(C)cc2)cc1 | 25* | 0 | 1 | 14 | 7 | -3
O=S(=O)(NCc1ccc2c(c1)OCO2)c1ccc2oc3ccccc3c2c1 | 1 | -7 | -10 | -1 | 3 | -1
COc1ccccc1/C=C1\SC(=S)N(CCC(=O)Nc2ccc(C(=O)O)c(O)c2)C1=O | 8 | -10 | -2 | 6 | -1 | 18
SMILES | PAFAH1B2 FP inh | LYPLA1 inh | LYPLA2 inh | PAFAH1B3 FP inh | PAFAH2 FP inh | pPAFAH inh
Oc1ccc(NCc2cccs2)cc1 | 3 | 4 | 12 | 8 | -9 | 28*
COc1cc(/C=C/C(=O)OCC(=O)NCc2ccco2)cc(OC)c1OC | 2 | -6 | -5 | 2 | 10 | 5
O=C(Nc1cc(S(=O)(=O)Nc2ccc(Cl)cc2)ccc1O)c1ccc(S(=O)(=O)N2CCCCCC2)cc1 | -6 | -5 | -11 | -5 | -11 | 30*
O=C(OCC(=O)N1CCOCC1)c1ccc2[nH]c3c(c2c1)CCCC3 | -2 | 1 | 3 | 5 | 2 | -1
COC(=O)c1ccccc1NC(=O)COC(=O)/C=C/c1ccco1 | 0 | 4 | 14 | -3 | 7 | 5
COc1ccccc1OCC(=O)NC1CCCCCCC1 | 7 | . | . | 3 | -7 | 8
O=C1C(=O)C(c2ccccc2)C(=O)C1c1ccccc1 (stereo unspecified) | 32* | . | . | 10 | 7 | .
O=C1CCCC(O)=C1N=Nc1ccc(C(=O)O)cc1 | 39* | -1 | 1 | 50* | 52* | 31*
O=C(O)c1ccc(NCc2ccc3c(c2)OCO3)cc1 | 25* | -2 | -3 | -2 | 2 | -4
O=C1NN(c2ccc(Cl)c(Cl)c2)C(=O)/C1=C/c1cccc(OC(=O)c2cccs2)c1 | . | -12 | 4 | . | . | 57*
CCOC(=O)Cn1cnc2scc(-c3ccc(C)c(C)c3)c2c1=O | 1 | -1 | -1 | 1 | 4 | 4
COc1ccc(CCNc2oc(COc3ccc(Br)cc3)nc2C#N)cc1OC | 28* | 3 | -10 | 13 | -1 | 1
CCN(CC)S(=O)(=O)c1cc(C(=O)OCC(=O)NC2CCCc3ccccc32)ccc1C (stereo unspecified) | 1 | -3 | -6 | 7 | 67* | 27*
CC(C)N1CC=C2C(C#N)=C(N)C(C#N)(C#N)[C@H](c3ccoc3)[C@H]2C1 | . | 5 | 4 | . | . | 29*
COCCCNC(=O)c1cc2cc(Br)ccc2oc1=O | 4 | 4 | 5 | 6 | -3 | 0
O=S1(=O)CCC(=Nc2ccc(Cl)cc2)c2ccsc21 | 2 | -4 | 2 | 10 | 6 | 3
Cn1nc([N+](=O)[O-])nc1Sc1cccc2cccnc12 | -1 | 1 | 13 | 2 | 7 | 3
CC(C)NCC(O)COCCOc1ccc(Br)cc1 (stereo unspecified) | 7 | -4 | -5 | 0 | 3 | 3
CCOC(=O)c1nn(-c2ccccc2)c(=O)c2c(NC(C)=O)scc12 | 7 | -1 | 1 | 5 | 1 | 3
CCN(CC)S(=O)(=O)c1cc(NC(=O)COC(=O)C2CCC2)ccc1C | 4 | 2 | 12 | 14 | 14 | 8
CN1CCN(CCNC(=O)c2ccc3nc(-c4ccc(F)cc4)c(-c4ccc(F)cc4)nc3c2)CC1 | 28* | 3 | 3 | 2 | -4 | 10
CCn1c(SCC(=O)N/N=C/C=C/c2ccco2)nnc1-c1ccccc1 | 3 | -2 | -2 | 0 | -2 | 10
CCSc1nnc(NC(=O)CSc2nc(C)cc(C)n2)s1 | 1 | -3 | 1 | 4 | 4 | 2
Cc1ccc(NC(=O)CSc2nnc(-c3ccco3)n2N)cc1F | 0 | 5 | 7 | 3 | -4 | 1

From PubChem BioAssay
